Cruzain inh Det: cruzain (T. cruzi) inhibition with detergent | P25779 | purified cruzain, Z-FR-AMC fluorescence, 0.01% Triton | Potency, µM, without a hit: max response, negative = inhibition, actives largely listed as inhibitors | 200,000 compounds, 0.43% hits | AID 1478;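 also: plate controls were neutral wells for no effect and buffer without enzyme for full effect; nearly all actives have a fitted effect of over 40% in size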
Target sequence (P25779 123-467 limits assumed): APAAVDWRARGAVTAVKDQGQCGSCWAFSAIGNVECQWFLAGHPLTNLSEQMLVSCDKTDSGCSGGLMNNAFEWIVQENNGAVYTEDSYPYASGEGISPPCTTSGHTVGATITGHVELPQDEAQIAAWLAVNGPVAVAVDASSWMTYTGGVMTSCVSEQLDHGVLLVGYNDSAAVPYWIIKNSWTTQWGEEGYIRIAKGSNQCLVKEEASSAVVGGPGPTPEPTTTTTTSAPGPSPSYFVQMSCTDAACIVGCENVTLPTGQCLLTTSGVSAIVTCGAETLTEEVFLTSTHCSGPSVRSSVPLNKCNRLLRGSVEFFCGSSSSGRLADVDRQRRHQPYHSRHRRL
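Detergent-containing arm of a paired screen for aggregation-based inhibition: 0.01% Triton X-100 present. Cruzain at 1.5 nM cleaved 2 uM Z-FR-AMC at pH 5.5 with 5 mM DTT; AMC fluorescence gain over 60 s measured activity.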
Cruzain inh noDet: cruzain (T. cruzi) inhibition without detergent | Potency, µM, inactives show max response, negative = inhibition, actives largely listed as inhibitors | purified cruzain, Z-FR-AMC fluorescence, no detergent | 200,000 compounds, 2.3% hits;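 also: plate controls were enzyme without inhibitor for no effect and buffer without enzyme for full effect; nearly all actives have a fitted effect of over 40% in size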
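Purified cruzain at 1.5 nM, pre-incubated 15 min with compound at room temperature in 100 mM sodium acetate pH 5.5, 5 mM DTT, 0.00005% Triton X-100. Reaction started with 2 uM Z-FR-AMC; AMC fluorescence increase over 60 s gives rate.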
Starred values were filed as active, the others as inactive. Rows were chosen to be rich in hits. Some 2.5% of all compounds tested hit in one or more screens of this group. Calls follow the shape of the dose curve; as a rule, active = well fitted curve in the direction sought with a large enough effect; inconclusive = small, poorly fitted or top-dose-only effect, or another doubt; inactive = no such curve, though single readings can be large; an effect the other way counts as inactive or inconclusive. Potency is read from the fitted curve at half-maximal effect.

How did Cn1c(=O)c(-c2ccc(Cl)cc2)nc2cncnc21 do in these assays?
Cruzain inh Det: 5.8%; Cruzain inh noDet: 1.3%

Results for Cc1cc(C)c(NC(=O)C(C)n2c(=O)cc(C)c3c(C)nn(-c4ccccc4)c32)c(C)c1 (configuration not stated) ?
Cruzain inh Det: 0.1%; Cruzain inh noDet: 9.4%

How did CCOC(=O)c1c(Nc2ccccc2)sc(/C=C2\C=Nc3ccccc32)c1O do in these assays?
Cruzain inh Det: 4.7%; Cruzain inh noDet: -27.0%

What do the screens show for `CC1CCN(c2[nH]c(=S)c(C#N)c3c2CCCC3)CC1`?
Cruzain inh Det: 2.6%; Cruzain inh noDet: -20.9%

How did COc1cccc(Nc2ncc3nc(-c4cccs4)c(=O)n(-c4ccccc4)c3n2)c1 do in these assays?
Cruzain inh Det: 0.8%; Cruzain inh noDet: 6.31µM*

How did Cc1ccc(C2=N/C(=C\c3cccnc3)C(=O)O2)cc1 do in these assays?
Cruzain inh Det: 14.1µM*; Cruzain inh noDet: 12.6µM*

Results for CCc1cc2ccc(OC)cc2nc1SCC(=O)Nc1cc(C)on1 ?
Cruzain inh Det: 6.7%; Cruzain inh noDet: 10µM*

What do the screens show for `NC(=Nc1ccccc1)NC(=O)c1nc(Cl)c(N)nc1N`?
Cruzain inh Det: -12.2%; Cruzain inh noDet: inconclusive

How did N#CC1(Cc2ccc([N+](=O)[O-])cc2)c2ccccc2C=CN1C(=O)c1ccccc1 (configuration not stated) do in these assays?
Cruzain inh Det: -2.6%; Cruzain inh noDet: 25.1µM*

How did COc1ccc(N(CC(O)Cn2c3ccccc3c3ccccc32)S(=O)(=O)c2ccccc2)cc1 (configuration not stated) do in these assays?
Cruzain inh Det: 33.0%; Cruzain inh noDet: 15.8µM*

How did CCc1ccc(C2=C/C(=C/c3cccnc3)C(=O)O2)cc1 do in these assays?
Cruzain inh Det: -10.4%; Cruzain inh noDet: 2.9%

How did CCOC(=O)c1c(N2C(=O)Nc3cc(Cl)c(Cl)cc3N2O)sc2c1CCCCC2 do in these assays?
Cruzain inh Det: 25.1µM*; Cruzain inh noDet: 13.7%

How did COC(=O)c1c(NC(=O)c2ccc(N(C)S(=O)(=O)c3ccc(C)cc3)cc2)sc2c1CCCC2 do in these assays?
Cruzain inh Det: -4.0%; Cruzain inh noDet: 3.98µM*

What do the screens show for `CC1CCN(c2nc3c(S(=O)(=O)c4cccc(Cl)c4)nnn3c3ccsc23)CC1`?
Cruzain inh Det: -0.6%; Cruzain inh noDet: 2.3%

Results for Oc1ccccc1Nc1nc2ccccc2n2nnnc12 ?
Cruzain inh Det: -3.6%; Cruzain inh noDet: inconclusive

Results for COc1cccc(N2CC(NC(=O)c3ccc(S(=O)(=O)N4CCOCC4)cc3)CC2=O)c1 (configuration not stated) ?
Cruzain inh Det: -0.5%; Cruzain inh noDet: 28.5%

How did Cc1ccccc1OCCn1nc(C(=O)O)c2ccccc2c1=O do in these assays?
Cruzain inh Det: -4.8%; Cruzain inh noDet: 16.0%

How did O=C(CN1CCN(c2ccc(Cl)cc2)CC1)Nc1ccc(F)cc1F do in these assays?
Cruzain inh Det: -8.1%; Cruzain inh noDet: 2.7%

What do the screens show for `N#Cc1ccc(-c2ccccc2)nc1SCC(=O)c1cc2ccccc2oc1=O`?
Cruzain inh Det: -5.0%; Cruzain inh noDet: 20µM*

How did Cc1nc(-c2cccc(S(=O)(=O)N3CCCCCC3)c2)cs1 do in these assays?
Cruzain inh Det: -8.8%; Cruzain inh noDet: -11.5%

What do the screens show for `Cc1nn(-c2ccccc2)c(Cl)c1/C=N/Nc1ccc(S(=O)(=O)Nc2ccccc2C(=O)O)cc1[N+](=O)[O-]`?
Cruzain inh Det: 14.1µM*; Cruzain inh noDet: inconclusive

What do the screens show for `COc1ccccc1Nc1nc(C)nc(N)c1S(=O)(=O)c1ccccc1`?
Cruzain inh Det: -3.2%; Cruzain inh noDet: -11.9%

Results for COc1ccc(-c2csc3nc(C)n(-n4cccc4)c(=O)c23)cc1OC ?
Cruzain inh Det: -4.7%; Cruzain inh noDet: 8.4%

How did O=C(C1CCN(S(=O)(=O)c2ccc(Br)s2)CC1)N1CCN(c2cccc(Cl)c2)CC1 do in these assays?
Cruzain inh Det: -2.7%; Cruzain inh noDet: -21.2%

Results for Cc1ccc(Cn2c(C)c3cnn(CC(=O)N4CCN(c5ccc(F)cc5)CC4)c(=O)c3c2C)cc1 ?
Cruzain inh Det: -5.4%; Cruzain inh noDet: inconclusive

Results for COc1ccc2ccc(=O)oc2c1CC=C(C)C ?
Cruzain inh Det: -10.1%; Cruzain inh noDet: 3.7%

What do the screens show for `Cc1oc2c(cc(NS(=O)(=O)c3ccc(F)cc3)c3ccccc32)c1C(=O)OCc1ccccc1`?
Cruzain inh Det: 0.3%; Cruzain inh noDet: inconclusive

How did Cc1ccc(S(=O)(=O)Nc2cc3c(C(=O)OCc4ccccc4)c(C)oc3c3ccccc23)cc1 do in these assays?
Cruzain inh Det: -2.8%; Cruzain inh noDet: 7.94µM*

What do the screens show for `O=C(CSc1nnc(C2CC2)n1Cc1ccccc1)c1cc2ccccc2o1`?
Cruzain inh Det: -3.9%; Cruzain inh noDet: 15.8µM*

How did COc1ccccc1CNc1nc2c(S(=O)(=O)c3ccc(C)c(C)c3)nnn2c2ccc(Cl)cc12 do in these assays?
Cruzain inh Det: 0.3%; Cruzain inh noDet: -5.9%

What do the screens show for `Cc1ccc(S(=O)(=O)c2nnn3c2nc(NCc2ccc4c(c2)OCO4)c2sccc23)cc1C`?
Cruzain inh Det: -5.7%; Cruzain inh noDet: 25.1µM*

Results for CC(=O)OCc1cnc(C)c2oc(=O)c(C(=O)Nc3cccc(F)c3)cc12 ?
Cruzain inh Det: 0.5%; Cruzain inh noDet: -0.6%

What do the screens show for `CCOC(=O)C1=C(C)NC(=O)NC1c1cn(-c2ccccc2)nc1-c1ccc(OC(C)C)cc1` (configuration not stated)?
Cruzain inh Det: -16.6%; Cruzain inh noDet: 20.3%

What do the screens show for `Oc1c(C(c2ccccc2F)N2CCN(Cc3ccccc3)CC2)sc2nc(-c3ccco3)nn12` (configuration not stated)?
Cruzain inh Det: -5.5%; Cruzain inh noDet: 4.1%

Results for CCCOC(=O)c1ccc(Nc2nc3ccccc3nc2-n2nc(C)cc2C)cc1 ?
Cruzain inh Det: 2.1%; Cruzain inh noDet: 1.9%

How did O=[N+]([O-])c1cccc2ccc(/C=C/c3ccc(F)cc3)nc12 do in these assays?
Cruzain inh Det: -5.9%; Cruzain inh noDet: -9.7%

What do the screens show for `CCC(C(=O)NCCC(C)C)N(C(=O)Cn1nnc(-c2ccc(C)cc2)n1)c1cccc(O)c1` (configuration not stated)?
Cruzain inh Det: -8.4%; Cruzain inh noDet: -24.6%

How did Nc1cc(C(=O)OCC(=O)NC(c2ccccc2)c2ccccc2)ccc1Cl do in these assays?
Cruzain inh Det: -1.5%; Cruzain inh noDet: 25.1µM*

What do the screens show for `COc1ccc(S(=O)(=O)n2nc(OC(=O)c3ccco3)cc2N)cc1`?
Cruzain inh Det: 12.6µM*; Cruzain inh noDet: 20µM*

How did O=C(CS(=O)(=O)c1nc(-c2ccc(Cl)cc2)cn1-c1ccccc1)Nc1cccc(Cl)c1 do in these assays?
Cruzain inh Det: inconclusive; Cruzain inh noDet: -16.8%

How did O=C(Nc1sc2c(c1C(=O)NCC1CCCO1)CCC2)c1cc(=O)c2cc(Cl)ccc2o1 (configuration not stated) do in these assays?
Cruzain inh Det: -1.4%; Cruzain inh noDet: -0.9%

How did COC(=O)c1cc(-c2ccc3ccccc3c2)[nH]c(=O)c1C#N do in these assays?
Cruzain inh Det: 2.2%; Cruzain inh noDet: 8.3%

Source: PubChem (National Center for Advancing Translational Sciences (NCATS))
